For eight molecules, outcome and Potency results are on record in PubChem BioAssay (Tox21).

Inconclusive results are not listed. Unmarked numbers belong to inactive results. The source made the active and inactive calls. Unless noted, calls come from the whole dose curve; as a rule, active = well fitted curve in the direction sought with a large enough effect in the repeat runs; inconclusive = weak or mixed curves; inactive = no such curve, though single readings can be large; an effect the other way counts as inactive or inconclusive.

Assay [1] addresses Peroxisome proliferator-activated receptor delta (Homo sapiens) (UniProt Q03181). The assay is described as follows: qHTS assay to identify small molecule agonists of the peroxisome proliferator-activated receptor delta (PPARd) signaling pathway (AID 743212; calls by dose curve). In a few lines: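 GeneBLAzer UAS-bla HEK293H cells carrying a PPARδ construct were exposed to compounds at 37 °C. Beta-lactamase activity was read by FRET fluorescence after 2 h at room temperature with LiveBLAzer B/G substrate.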
(In qHTS, concentration-response curves come from the screen itself.)

Assay [2] in a line: qHTS assay to identify small molecule antagonists of the peroxisome proliferator-activated receptor delta (PPARd) signaling pathway - cell viability counter screen (AID 743213). Note: nearly all actives have a fitted effect of over 50% in size. Note: potency is the fitted concentration of half-maximal effect. A digest of the protocol:
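Agonist-stimulated (L165041, 300 nM final) HEK293H PPARd UAS-bla cells are exposed to compounds for 17 h at 37 C, and ATP-based luminescence (CellTiter-Glo) from the same wells reports cytotoxicity.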

The target of assay [3] is Bile acid receptor (Homo sapiens) (UniProt Q96RI1). Put plainly: qHTS assay to identify small molecule antagonists of the farnesoid-X-receptor (FXR) signaling pathway (AID 743217; active = well fitted inhibition curve with a large enough effect in the signal ratio in the repeat runs, not every such curve was filed as active; the % refers to the signal ratio; note: potency is the fitted concentration of half-maximal effect). In a few lines: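 FXR-UAS-bla HEK 293T cells pre-incubated 5 h at 37 °C, then exposed to compounds with chenodeoxycholic acid (50 uM final) for 16 h at 37 °C. Beta-lactamase reporter read by LiveBLAzer B/G FRET substrate fluorescence after 2 h at room temperature.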
Bile acid receptor (Homo sapiens), sequence (Q96RI1 whole entry, looked up): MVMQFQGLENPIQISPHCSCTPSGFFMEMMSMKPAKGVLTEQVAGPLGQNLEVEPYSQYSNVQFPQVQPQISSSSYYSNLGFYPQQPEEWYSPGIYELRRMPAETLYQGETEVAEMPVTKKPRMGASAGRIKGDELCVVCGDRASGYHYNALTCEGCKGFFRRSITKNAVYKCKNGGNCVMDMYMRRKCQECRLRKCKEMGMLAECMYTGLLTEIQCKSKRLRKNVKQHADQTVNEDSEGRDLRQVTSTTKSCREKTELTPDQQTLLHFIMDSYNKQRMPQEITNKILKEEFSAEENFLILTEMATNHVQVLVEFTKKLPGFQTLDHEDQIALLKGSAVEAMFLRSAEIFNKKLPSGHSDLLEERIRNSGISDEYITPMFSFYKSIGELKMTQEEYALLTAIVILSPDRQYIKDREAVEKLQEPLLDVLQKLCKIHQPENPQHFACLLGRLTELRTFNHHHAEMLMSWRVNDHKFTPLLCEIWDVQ

Assay [4] in a line: qHTS assay to identify small molecule agonists of the farnesoid-X-receptor (FXR) signaling pathway - cell viability counter screen (AID 743218). Note: nearly all actives have a fitted effect of over 45% in size. Note: potency is the fitted concentration of half-maximal effect. A digest of the protocol:
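FXR-UAS-bla HEK 293T cells, plated 5 h at 37 C, were exposed to compounds for 16 h at 37 C. CellTiter-Glo was then added to the same wells as the bla readout; luminescence read after 30 min at room temperature.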

Assay [5] has as its target Bile acid receptor (Homo sapiens) (UniProt Q96RI1). The assay is described as follows: qHTS assay to identify small molecule agonists of the farnesoid-X-receptor (FXR) signaling pathway (AID 743220; active = well fitted activation curve with a large enough effect in the signal ratio in the repeat runs, not every such curve was filed as active; the % refers to the signal ratio). In a few lines: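 Beta-lactamase reporter under UAS control in GeneBLAzer FXR HEK 293T cells (5000/well) measured with LiveBLAzer FRET substrate after 2 h at room temperature. Compound exposure lasted 16 h at 37C.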

Assay [6] addresses Vitamin D3 receptor (Homo sapiens) (UniProt P11473). Put plainly: qHTS assay to identify small molecule agonists of the vitamin D receptor (VDR) signaling pathway (AID 743222; calls by dose curve). In a few lines: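 VDR-bla cells were plated 4 h at 37C/5% CO2, then exposed to compounds in DMSO for 16 h. After LiveBLAzer B/G FRET substrate addition and 2 h at room temperature, beta-lactamase reporter fluorescence was read.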

Assay [7] has the same target. Put plainly: qHTS assay to identify small molecule antagonists of the vitamin D receptor (VDR) signaling pathway (AID 743223; active = well fitted inhibition curve with a large enough effect in the signal ratio in the repeat runs, not every such curve was filed as active; the % refers to the signal ratio; note: potency is the fitted concentration of half-maximal effect). In a few lines: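 Inhibition of agonist-driven VDR signalling is scored in VDR-bla cells: 3 nM final 1alpha,25-dihydroxyvitamin D3 plus compound, 16 h at 37C, then beta-lactamase detection by FRET substrate fluorescence after 2 h.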
Assay [8] is described as follows: qHTS assay to identify small molecule agonists of the vitamin D receptor (VDR) signaling pathway - cell viability counter screen (AID 743224). Note: nearly all actives have a fitted effect of over 50% in size. Note: potency is the fitted concentration of half-maximal effect. In a few lines: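 VDR-bla cells were preincubated 4 h at 37C/5% CO2, then exposed to compounds for 16 h. After the 2 h room-temperature bla FRET read, CellTiter-Glo was added to the same wells and luminescence read after 30 min.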

The nature of assay [9]: qHTS assay to identify small molecule agonists of the endoplasmic reticulum stress response signaling pathway (AID 1159516; active = well fitted activation curve with a large enough effect in the signal ratio in the repeat runs, not every such curve was filed as active; the % refers to the signal ratio). In a few lines:
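CellSensor ESRE-bla HeLa cells, carrying a beta-lactamase reporter driven by the ER stress response element, were plated overnight and exposed to compounds for 5 hr at 37 C. Reporter activity was read as FRET substrate fluorescence after 2 hr at room temperature.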

Assay [10] is described as follows: qHTS assay to identify small molecule agonists of the endoplasmic reticulum stress response signaling pathway - cell viability counter screen (AID 1159517; calls by dose curve; note: series mostly up to about 61 µM; nearly all actives have a fitted effect of over 50% in size). A digest of the protocol:
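ESRE-bla HeLa cells, 1,500 per well, seeded overnight then treated with compounds for 5 hr at 37 C. After the beta-lactamase read, viability in the same wells is measured by CellTiter-Glo luminescence after 30 min at room temperature.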

Assay [11] is described as follows: qHTS assay to identify small molecule antagonists of the retinoid-related orphan receptor gamma (ROR-gamma) signaling pathway - cell viability counter screen (AID 1159520). Note: nearly all actives have a fitted effect of over 50% in size. A digest of the protocol: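 Tet-on ROR gamma CHO cells were given compounds for 2 hr, then doxycycline hyclate at 1 uM final, and incubated 16 hr at 37 C. Viability was measured as ATP content by CellTiter-Glo luminescence.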

For assay [12], the target named is Nuclear receptor ROR-gamma (Homo sapiens) (UniProt P51449). The assay is described as follows: qHTS assay to identify small molecule antagonists of the retinoid-related orphan receptor gamma (ROR-gamma) signaling pathway (AID 1159521; note: nearly all actives have a fitted effect of over 50% in size; note: potency is the fitted concentration of half-maximal effect). In a few lines:
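Test compounds were applied to Tet-on RORγ CHO cells 2 h ahead of doxycycline hyclate (1 uM final). Luciferase reporter activity was quantified by luminescence after 16 h at 37 C and 5% CO2.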

Assay [13] is described as follows: qHTS assay to identify small molecule agonists of the AP-1 signaling pathway - cell viability counter screen (AID 1159525; calls by dose curve; note: nearly all actives have a fitted effect of over 55% in size). A digest of the protocol:
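AP-1-bla ME-180 cells in Opti-MEM with 0.5% dialyzed FBS, compound exposure 5 h at 37 C in 15-point titration. Viability read in the same wells as ATP content by CellTiter-Glo luminescence, normalised to tetra-n-octylammonium bromide and DMSO controls.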

The target of assay [14] is Retinoic acid receptor RXR-alpha (Homo sapiens) (UniProt P19793). Put plainly: qHTS assay to identify small molecule agonists of the RXR signaling pathway (AID 1159527; calls by dose curve; note: nearly all actives have a fitted effect of over 35% in size). In a few lines: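 Using 9-cis retinoic acid as the reference agonist, chemicals were tested in HEK 293T cells […] for 16 hr; substrate loading lasted 2 hr at room temperature.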
Retinoic acid receptor RXR-alpha (Homo sapiens), sequence (P19793 whole entry, looked up): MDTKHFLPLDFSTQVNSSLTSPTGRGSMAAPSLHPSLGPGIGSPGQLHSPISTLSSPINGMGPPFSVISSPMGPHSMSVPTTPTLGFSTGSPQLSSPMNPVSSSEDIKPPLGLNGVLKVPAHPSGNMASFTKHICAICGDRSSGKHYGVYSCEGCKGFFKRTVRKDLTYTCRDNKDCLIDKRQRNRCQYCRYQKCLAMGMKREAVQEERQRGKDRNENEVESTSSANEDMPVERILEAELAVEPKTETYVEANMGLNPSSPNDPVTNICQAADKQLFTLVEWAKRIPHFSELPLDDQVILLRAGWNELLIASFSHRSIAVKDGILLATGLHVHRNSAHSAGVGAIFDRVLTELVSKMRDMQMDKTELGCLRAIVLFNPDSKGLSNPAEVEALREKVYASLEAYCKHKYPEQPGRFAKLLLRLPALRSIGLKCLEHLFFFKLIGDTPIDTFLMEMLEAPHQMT

Assay [15] can be described thus: qHTS assay to identify small molecule agonists of the RXR signaling pathway - cell viability counter screen (AID 1159529). A digest of the protocol: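 Compounds dissolved in DMSO were pinned onto HEK 293T cells carrying a beta-lactamase reporter under RXR-alpha control and incubated 16 hr. Cytotoxicity was then quantified by CellTiter-Glo luminescence.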
Assay [16] can be described thus: qHTS assay to identify small molecule antagonists of the farnesoid-X-receptor (FXR) signaling pathway - cell viability counter screen (AID 743221; active = well fitted cell-killing curve with a large enough effect in the repeat runs, not every such curve was filed as active; note: nearly all actives have a fitted effect of over 50% in size). In a few lines: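 Here viability was scored by luminescence after CellTiter-Glo addition to wells already read for beta-lactamase. Prior treatment: compound plus CDCA (50 uM final), 16 h, 37 C, HEK 293T FXR-bla cells.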

A short description of assay [17]: qHTS assay to identify small molecule antagonists of the vitamin D receptor (VDR) signaling pathway - cell viability counter screen (AID 743225). Note: nearly all actives have a fitted effect of over 50% in size. A digest of the protocol: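 Compounds were pinned onto VDR-bla HEK 293T cells together with 1-alpha,25-dihydroxyvitamin D3 at 3 nM final. After 16 h at 37C and 5% CO2 plus the reporter readout, cell viability was measured by CellTiter-Glo luminescence (30 min, room temperature).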

Assay [18] has as its target Peroxisome proliferator-activated receptor delta (Homo sapiens) (UniProt Q03181). Put plainly: qHTS assay to identify small molecule antagonists of the peroxisome proliferator-activated receptor delta (PPARd) signaling pathway (AID 743215; active = well fitted inhibition curve with a large enough effect in the signal ratio in the repeat runs, not every such curve was filed as active; the % refers to the signal ratio; note: series mostly up to about 62 µM). A digest of the protocol:
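PPARd UAS-bla HEK293H cells were pre-incubated 5 h at 37 C, then given test compounds in DMSO plus agonist L165041 (300 nM final). After 17 h at 37 C, beta-lactamase FRET substrate was added; fluorescence read after 2 h at room temperature.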

A short description of assay [19]: qHTS assay to identify small molecule agonists of the peroxisome proliferator-activated receptor delta (PPARd) signaling pathway - cell viability counter screen (AID 743211). Note: nearly all actives have a fitted effect of over 55% in size. A digest of the protocol:
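In the same wells used for beta-lactamase reporter measurement, cytotoxicity is scored by CellTiter-Glo. HEK293H PPARd-bla cells receive compound for 17 h at 37C following a 5 h settling period.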

Assay [20] in a line: qHTS assay to identify small molecule agonists of the AP-1 signaling pathway (AID 1159526; calls by dose curve).

Vitamin D3 receptor (Homo sapiens), sequence (P11473 whole entry, looked up): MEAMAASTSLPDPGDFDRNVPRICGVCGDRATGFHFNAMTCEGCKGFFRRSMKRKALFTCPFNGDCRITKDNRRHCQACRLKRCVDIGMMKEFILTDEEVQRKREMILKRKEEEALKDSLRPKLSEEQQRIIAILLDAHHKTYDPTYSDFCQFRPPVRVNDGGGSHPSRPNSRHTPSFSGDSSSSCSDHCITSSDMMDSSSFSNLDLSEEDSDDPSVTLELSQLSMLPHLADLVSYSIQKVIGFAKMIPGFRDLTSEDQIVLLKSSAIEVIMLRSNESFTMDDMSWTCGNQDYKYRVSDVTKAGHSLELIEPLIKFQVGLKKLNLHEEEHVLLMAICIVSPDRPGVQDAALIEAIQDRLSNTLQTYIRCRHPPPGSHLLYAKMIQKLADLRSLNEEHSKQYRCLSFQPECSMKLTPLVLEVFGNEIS
Peroxisome proliferator-activated receptor delta (Homo sapiens), sequence (Q03181 whole entry, looked up): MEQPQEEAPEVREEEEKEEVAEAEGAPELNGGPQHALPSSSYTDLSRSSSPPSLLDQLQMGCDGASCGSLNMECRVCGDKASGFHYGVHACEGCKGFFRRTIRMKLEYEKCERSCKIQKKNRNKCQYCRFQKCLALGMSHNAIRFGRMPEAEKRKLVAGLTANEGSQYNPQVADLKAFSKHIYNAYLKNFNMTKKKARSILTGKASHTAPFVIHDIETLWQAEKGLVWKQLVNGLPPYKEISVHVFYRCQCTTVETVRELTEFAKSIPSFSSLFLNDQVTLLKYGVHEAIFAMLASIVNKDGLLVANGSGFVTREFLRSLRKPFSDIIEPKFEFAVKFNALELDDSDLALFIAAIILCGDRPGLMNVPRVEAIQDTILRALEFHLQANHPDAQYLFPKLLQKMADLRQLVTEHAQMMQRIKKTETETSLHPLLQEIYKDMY

With `CCCCCCCC/C=C\CCCCCCCC(=O)NCc1ccc(O)c(OC)c1`, in assay [1], the result was inactive. Besides, the Potency was 18.8 µM (active) in assay [2]; 29.8 µM (active) in assay [3]; 29.8 µM (active) in assay [4]; 26.8 µM (active) in assay [7]; 33.5 µM (active) in assay [8]. Also, the Potency result in assay [5], in assay [6], in [9], in assay [10], in assay [11] and in assay [12] was “inactive” each time. Further, the Potency entry in assay [13], in [14] and in [15] was “inactive” throughout.

Take `O=C(O)Cc1ccc(OCCNC[C@H](O)c2ccccc2)cc1`: the Potency entry in assay [2], in [3], in assay [4], in [5], in [16] and in assay [7] was “inactive” in each case. The Potency entry in [17], in assay [9], in assay [10], in [11], in assay [12] and in [13] was “inactive” each time. Further, the Potency entry in assay [15] was “inactive”.

Take `CCCN(CCc1cccs1)[C@H]1CCc2c(O)cccc2C1`: the result in assay [1] was inactive. The Potency result in assay [2], in [18], in [16], in assay [8], in [9] and in assay [10] was “inactive” throughout. Further, the Potency result in assay [11], in [12] and in assay [13] was “inactive” throughout.

As for `CCCCCCCCCCCC(=O)N(CC)CC`, the Potency result in assay [19], in [2], in [18], in assay [3], in assay [5] and in assay [16] was “inactive” each time. For the same molecule, the Potency entry in assay [6], in [7], in [17], in assay [9], in assay [10] and in [11] was “inactive” throughout. Also, the Potency entry in assay [12], in assay [13] and in [15] was “inactive” each time. Besides, the molecule was called inactive in assay [1].

As for `CC(C)(C)C1=CC(=O)C=C(C(C)(C)C)C1=O`, the Potency result in assay [2], in assay [16], in assay [6], in [7], in assay [8] and in assay [9] was “inactive” each time. In addition, the Potency result in assay [10], in [11], in assay [13], in assay [20] and in assay [15] was “inactive” each time.

Consider `ClC/C=C\CCl`, for which the Potency result in assay [19], in assay [2], in [18], in assay [16], in assay [6] and in [7] was “inactive” throughout. The Potency result in assay [8], in [9], in assay [10], in assay [11], in assay [13] and in [20] was “inactive” throughout. Besides, the Potency entry in [15] is “inactive”. Moreover, the molecule was called inactive in assay [1].

`CC1CCCCN1CCCOC(=O)c1ccc(OC2CCCCC2)cc1` (stereo not drawn): in assay [1], the call was inactive. Moreover, the Potency result in [2], in assay [18], in [3], in assay [5], in assay [16] and in [6] was “inactive” each time. Besides, the Potency entry in [7], in [8], in [9], in [10], in assay [11] and in [13] was “inactive” each time. The Potency in [12] was 11.9 µM (active).

Take `NCCCC(O)(P(=O)(O)O)P(=O)(O)O`: the Potency entry in assay [19], in assay [2], in assay [4], in assay [16], in [6] and in assay [7] was “inactive” each time. Also, the Potency entry in assay [8], in [17], in [9], in [10], in [11] and in [13] was “inactive” each time. The Potency entry in assay [20], in assay [14] and in assay [15] was “inactive” each time.
